A number with no mark means an inactive call. Results filed as inconclusive are left out. A call without a number means that no potency is given here. Calls of active or inactive are those of the source. Unless noted, calls follow the shape of the dose curve; as a rule, active = well fitted curve in the direction sought with a large enough effect in the repeat runs; inconclusive = weak or mixed curves; inactive = no such curve, though single readings can be large; an effect the other way counts as inactive or inconclusive.
Columns and labels:
[1] = target: Estrogen receptor beta (Homo sapiens) (UniProt Q92731); test: qHTS assay to identify small molecule agonists of the estrogen receptor beta (ER-beta) signaling pathway (AID 1259377; active = well fitted activation curve with a large enough effect in the signal ratio in the repeat runs, not every such curve was filed as active; the % refers to the signal ratio)
Summary of the method: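 Read-out: beta-lactamase FRET fluorescence. Cell line: ER-beta-UAS-bla HEK293T in 2% charcoal-stripped FBS. Exposure: 16 hr at 37C. Substrate step: 2 h at room temperature.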

[2] = target: Estrogen receptor beta (Homo sapiens) (UniProt Q92731); test: qHTS assay to identify small molecule antagonists of the estrogen receptor beta (ER-beta) signaling pathway (AID 1259378; active = well fitted inhibition curve with a large enough effect in the signal ratio in the repeat runs, not every such curve was filed as active; the % refers to the signal ratio; also: potency is read from the fitted curve at half-maximal effect)
Summary of the method: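 ER-beta-UAS-bla HEK293T cells in 2% charcoal-stripped FBS medium treated with compound plus 1nM final 17-beta-estradiol for 16 hr at 37C. Beta-lactamase reporter read by FRET substrate fluorescence after 2 hours at room temperature.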

[3] = qHTS assay to identify small molecule agonists of the androgen receptor (AR) signaling pathway in the presence of an antagonist - cell viability counter screen (AID 1259379); also: nearly all actives have a fitted effect of over 25% in size; also: potency is read from the fitted curve at half-maximal effect
Summary of the method: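 Seed MDA-kb2 at 3,000 cells/well; incubate 5 hr, 37C, 0% CO2. Add nilutamide to 3.0uM final, then pin compounds at 15 concentrations. Incubate 16 hr. Add CellTiter-Fluor at 15 hr, read fluorescence after 1 hr.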

[4] = qHTS assay to identify small molecule agonists of the estrogen receptor beta (ER-beta) signaling pathway - cell viability counter screen (AID 1259380); also: nearly all actives have a fitted effect of over 30% in size; also: potency is read from the fitted curve at half-maximal effect
Summary of the method: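 CellTiter-Glo read, 30 min RT, same wells as bla assay; cells ER-beta-UAS-bla HEK293T; 16 hr compound, 37C; medium 2% charcoal-stripped FBS.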

[5] = qHTS assay to identify small molecule antagonists of the estrogen receptor beta (ER-beta) signaling pathway - cell viability counter screen (AID 1259382); also: nearly all actives have a fitted effect of over 55% in size; also: potency is read from the fitted curve at half-maximal effect
Summary of the method: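 In this multiplexed counter screen, cells were seeded at 2,000 per well in medium with 2% charcoal-stripped FBS and incubated 6 hr before compound and 1nM final E2 were added. Sixteen hours later, ATP-based luminescence reported viability.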

[6] = target: Estrogen receptor (Homo sapiens) (UniProt P03372); test: qHTS assay to identify small molecule agonists of the estrogen receptor alpha (ER-alpha) signaling pathway in the presence of an antagonist (AID 1259383; calls by dose curve; also: top concentration of the series differs between compounds; nearly all actives have a fitted effect of over 15% in size)
Summary of the method: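 Stably transfected VM7Luc4E2 reporter cells, kept 5 days in charcoal-stripped serum, received ICI-182,780 at 10.0nM final before compound addition. Following 22hr incubation at 37C and 5% CO2, luciferase signal was read by luminescence.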

[7] = qHTS assay to identify small molecule agonists or antagonists of the thyroid stimulating hormone receptor (TSHR) signaling pathway - wild type cell line counter screen (AID 1259384; calls by dose curve)
Summary of the method: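 Wild-type Hek293 cells, 800/well, 18 h at 37C, then compound with Ro20-1724 for 30 min RT. cAMP by HTRF (cAMP-d2/anti-cAMP cryptate), 1 h RT, fluorescence read. 15 concentrations, triplicates.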

[8] = target: Thyrotropin receptor (Homo sapiens) (UniProt P16473); test: qHTS assay to identify small molecule antagonists of the thyroid stimulating hormone receptor (TSHR) signaling pathway (AID 1259385; calls by dose curve; also: nearly all actives have a fitted effect of over 20% in size; also: potency is read from the fitted curve at half-maximal effect)
Summary of the method: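 TSHR-HEK293 cells (800/well) plated 18 h, then compounds with Ro20-1724 and TSH at 1.5 ng/mL final, 30 min at room temperature. cAMP quantified by HTRF (cAMP-d2/anti-cAMP-cryptate, 1 h); 15 concentrations in triplicate.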

[9] = qHTS assay to identify small molecule agonists of the estrogen receptor alpha (ER-alpha) signaling pathway in the presence of an antagonist - cell viability counter screen (AID 1259386);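 also: series mostly up to about 92 µM; cells exposed to compounds for 22 h at 37 °C before the viability read; nearly all actives have a fitted effect of over 30% in size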
Summary of the method: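 Viability counter screen using VM7Luc4E2 (full-length ER-alpha, four ERE-luciferase). The cells were treated with compounds alongside ICI-182,780 10.0nM for 22hr, and live-cell protease fluorescence was quantified with CellTiter-Fluor.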

[10] = target: Progesterone receptor (Homo sapiens) (UniProt P06401); test: qHTS assay to identify small molecule agonists of the progesterone receptor (PR) signaling pathway (AID 1346784; calls by dose curve; also: nearly all actives have a fitted effect of over 30% in size)
Summary of the method: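 Compounds were tested for PR agonism in HEK 293T cells bearing a beta-lactamase gene under UAS control. Treatment lasted 16 hr at 37C; signal came from fluorescence of a FRET substrate.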

[11] = target: Progesterone receptor (Homo sapiens) (UniProt P06401); test: qHTS assay to identify small molecule antagonists of the progesterone receptor (PR) signaling pathway (AID 1346795; active = well fitted inhibition curve with a large enough effect in the signal ratio in the repeat runs, not every such curve was filed as active; the % refers to the signal ratio)
Summary of the method: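 In HEK293T cells bearing the PR-UAS-bla reporter, compound effects on promegestone-driven (1 nM) beta-lactamase expression are assessed after 16 hr using a fluorescent FRET substrate incubated 2 hr at room temperature.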

[12] = qHTS assay to identify small molecule antagonists of the progesterone receptor (PR) signaling pathway - cell viability counter screen (AID 1346798); also: series mostly up to about 92 µM; nearly all actives have a fitted effect of over 50% in size
Summary of the method: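 Following a 4 hr attachment, PR-UAS-bla HEK293T cells in charcoal-stripped FBS medium were exposed to compounds with R5020 for 16 hr; CellTiter-Glo was added and luminescence read after 30 min at room temperature.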

[13] = qHTS assay to identify small molecule agonists of the progesterone receptor (PR) signaling pathway - cell viability counter screen (AID 1346799; calls by dose curve; also: nearly all actives have a fitted effect of over 45% in size)
Summary of the method: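 Here, 3,000 PR-UAS-bla HEK293T cells per well were treated with compounds for 16 hr after a 6 hr preincubation at 37C and 5% CO2; cell viability is the CellTiter-Glo luminescence signal.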

[14] = qHTS assay to identify small molecule antagonists of the TGF-beta/Smad signaling pathway - cell viability counter screen (AID 1346824); also: nearly all actives have a fitted effect of over 50% in size
Summary of the method: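 SBE-bla HEK 293T cells, incubated overnight, then compound plus 0.25 ng/mL TGF-beta1 (stock added) for 5 hr at 37 C. Viability was read in the same wells by CellTiter-Glo luminescence after 30 min at room temperature.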

[15] = qHTS assay to identify small molecule agonists of the TGF-beta/Smad signaling pathway (AID 1346859; active = well fitted activation curve with a large enough effect in the signal ratio in the repeat runs, not every such curve was filed as active; the % refers to the signal ratio; also: series mostly up to about 77 µM)
Summary of the method: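 Each well held 4,000 SBE-bla HEK 293T cells incubated overnight before compound addition; 5 hr later the cleavable FRET substrate went on for 2 hr at room temperature, and fluorescence was read at two emissions.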

[16] = target: Thyrotropin-releasing hormone receptor (Homo sapiens) (UniProt P34981); test: qHTS assay to identify small molecule antagonists of the thyrotropin-releasing hormone receptor (TRHR) signaling pathway (AID 1346877; active = well fitted inhibition curve with a large enough effect in the repeat runs, not every such curve was filed as active; also: series mostly up to about 51 µM)
Summary of the method: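 Following an 18 h incubation at 37 °C and a 2 h calcium dye load, TRHR-HEK293 cells were exposed to compound (5 min, room temperature) and challenged with TRH, 1 nM final.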

[17] = target: Thyrotropin-releasing hormone receptor (Homo sapiens) (UniProt P34981); test: qHTS assay to identify small molecule agonists of the thyrotropin-releasing hormone receptor (TRHR) signaling pathway (AID 1346891; calls by dose curve; also: series mostly up to about 58 µM)
Summary of the method: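 Screening of agonists relied on calcium signalling in HEK293 cells expressing human TRHR: dye loading 2 h at 37 °C preceded compound addition and a 3-min fluorescence time course.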

[18] = Human pregnane X receptor (PXR) small molecule agonists, qHTS cell viability counter screen (AID 1346977); also: nearly all actives have a fitted effect of over 50% in size; also: potency is read from the fitted curve at half-maximal effect
Summary of the method: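 Tox21 qHTS format; PXR-Luc HepG2, 2,000/well, charcoal-stripped FBS 5%. Cpd exposure 24hr. Read: CellTiter-Fluor fluorescence, multiplexed with luciferase.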

[19] = qHTS assay to identify small molecule agonists of the TGF-beta/Smad signaling pathway - cell viability counter screen (AID 1346829); also: nearly all actives have a fitted effect of over 45% in size; also: potency is read from the fitted curve at half-maximal effect
Summary of the method: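 Luminescence from CellTiter-Glo, read after a 30 min room-temperature incubation, gives cell viability of SBE-bla HEK 293T cells treated 5 hr with compounds at 37 C.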

[20] = target: Androgen receptor (Homo sapiens) (UniProt P10275); test: qHTS assay to identify small molecule agonists of the androgen receptor (AR) signaling pathway in the presence of an antagonist (AID 1259381; calls by dose curve; also: nearly all actives have a fitted effect of over 15% in size)
Summary of the method: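 Test compounds at 15 concentrations were incubated for 16hr with MDA-kb2 reporter cells in presence of 3.0uM nilutamide (final). Signal: ONE-Glo luciferase luminescence.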

Sequence of Estrogen receptor beta (Homo sapiens) (Q92731 whole entry, looked up): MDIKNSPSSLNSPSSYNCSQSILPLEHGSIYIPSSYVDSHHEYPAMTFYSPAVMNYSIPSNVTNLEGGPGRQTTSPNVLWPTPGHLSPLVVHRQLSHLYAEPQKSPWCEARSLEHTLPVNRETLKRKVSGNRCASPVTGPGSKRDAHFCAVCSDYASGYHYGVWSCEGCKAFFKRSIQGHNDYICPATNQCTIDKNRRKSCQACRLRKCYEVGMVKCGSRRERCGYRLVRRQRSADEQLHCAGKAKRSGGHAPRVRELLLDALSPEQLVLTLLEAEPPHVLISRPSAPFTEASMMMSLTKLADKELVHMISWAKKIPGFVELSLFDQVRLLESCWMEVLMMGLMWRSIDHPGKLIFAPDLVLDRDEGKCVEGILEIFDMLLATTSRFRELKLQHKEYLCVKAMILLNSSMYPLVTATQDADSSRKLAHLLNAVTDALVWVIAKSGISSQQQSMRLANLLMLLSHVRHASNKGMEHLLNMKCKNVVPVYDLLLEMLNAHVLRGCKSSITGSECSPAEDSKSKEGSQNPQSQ
Sequence of Thyrotropin-releasing hormone receptor (Homo sapiens) (P34981 whole entry, looked up): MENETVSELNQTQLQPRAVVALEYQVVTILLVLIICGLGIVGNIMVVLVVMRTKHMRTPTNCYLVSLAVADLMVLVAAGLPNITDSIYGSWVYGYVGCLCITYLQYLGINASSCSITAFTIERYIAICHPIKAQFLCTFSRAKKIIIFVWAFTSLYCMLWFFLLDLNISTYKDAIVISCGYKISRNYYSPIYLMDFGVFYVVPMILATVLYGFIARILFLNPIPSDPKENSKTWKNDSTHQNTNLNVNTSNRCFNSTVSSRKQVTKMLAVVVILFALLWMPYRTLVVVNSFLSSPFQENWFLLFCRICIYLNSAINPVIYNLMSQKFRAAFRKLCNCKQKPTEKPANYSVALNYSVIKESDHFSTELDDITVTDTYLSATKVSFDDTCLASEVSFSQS
Sequence of Thyrotropin receptor (Homo sapiens) (P16473 whole entry, looked up): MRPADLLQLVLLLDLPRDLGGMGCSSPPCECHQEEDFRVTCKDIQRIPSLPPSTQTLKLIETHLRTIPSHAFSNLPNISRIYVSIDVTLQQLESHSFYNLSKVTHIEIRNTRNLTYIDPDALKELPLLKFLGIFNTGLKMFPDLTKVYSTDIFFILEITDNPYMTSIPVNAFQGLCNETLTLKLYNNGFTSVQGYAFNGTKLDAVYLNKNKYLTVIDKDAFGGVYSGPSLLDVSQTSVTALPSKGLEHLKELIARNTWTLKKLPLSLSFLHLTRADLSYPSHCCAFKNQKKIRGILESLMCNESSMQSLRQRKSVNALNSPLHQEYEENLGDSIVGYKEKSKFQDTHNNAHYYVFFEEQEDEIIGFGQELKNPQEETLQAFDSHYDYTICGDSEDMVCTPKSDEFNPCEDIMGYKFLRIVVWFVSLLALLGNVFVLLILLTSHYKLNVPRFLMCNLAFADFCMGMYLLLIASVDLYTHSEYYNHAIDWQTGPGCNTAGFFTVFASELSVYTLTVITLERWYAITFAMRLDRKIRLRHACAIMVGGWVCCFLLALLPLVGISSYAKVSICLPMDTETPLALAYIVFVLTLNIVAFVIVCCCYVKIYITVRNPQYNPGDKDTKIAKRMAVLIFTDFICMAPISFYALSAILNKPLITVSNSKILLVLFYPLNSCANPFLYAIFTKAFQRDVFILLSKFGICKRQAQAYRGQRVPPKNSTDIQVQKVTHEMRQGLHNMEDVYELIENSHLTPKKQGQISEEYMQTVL
Sequence of Estrogen receptor (Homo sapiens) (P03372 whole entry, looked up): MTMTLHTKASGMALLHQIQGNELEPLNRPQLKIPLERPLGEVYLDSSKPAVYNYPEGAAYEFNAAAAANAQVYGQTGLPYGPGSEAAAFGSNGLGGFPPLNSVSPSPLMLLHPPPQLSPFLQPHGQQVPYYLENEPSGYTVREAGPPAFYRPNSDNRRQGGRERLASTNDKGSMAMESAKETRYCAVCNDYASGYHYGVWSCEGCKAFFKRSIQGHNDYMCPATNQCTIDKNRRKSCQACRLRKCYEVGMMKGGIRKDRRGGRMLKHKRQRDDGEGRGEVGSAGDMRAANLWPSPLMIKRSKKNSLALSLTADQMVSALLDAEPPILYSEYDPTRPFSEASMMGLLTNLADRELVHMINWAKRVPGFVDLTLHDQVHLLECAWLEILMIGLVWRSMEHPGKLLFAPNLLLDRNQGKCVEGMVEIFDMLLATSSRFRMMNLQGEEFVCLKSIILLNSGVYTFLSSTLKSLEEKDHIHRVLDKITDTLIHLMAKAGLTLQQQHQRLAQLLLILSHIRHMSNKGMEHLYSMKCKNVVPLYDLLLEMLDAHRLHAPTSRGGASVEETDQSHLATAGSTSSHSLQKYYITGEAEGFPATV
Sequence of Progesterone receptor (Homo sapiens) (P06401 whole entry, looked up): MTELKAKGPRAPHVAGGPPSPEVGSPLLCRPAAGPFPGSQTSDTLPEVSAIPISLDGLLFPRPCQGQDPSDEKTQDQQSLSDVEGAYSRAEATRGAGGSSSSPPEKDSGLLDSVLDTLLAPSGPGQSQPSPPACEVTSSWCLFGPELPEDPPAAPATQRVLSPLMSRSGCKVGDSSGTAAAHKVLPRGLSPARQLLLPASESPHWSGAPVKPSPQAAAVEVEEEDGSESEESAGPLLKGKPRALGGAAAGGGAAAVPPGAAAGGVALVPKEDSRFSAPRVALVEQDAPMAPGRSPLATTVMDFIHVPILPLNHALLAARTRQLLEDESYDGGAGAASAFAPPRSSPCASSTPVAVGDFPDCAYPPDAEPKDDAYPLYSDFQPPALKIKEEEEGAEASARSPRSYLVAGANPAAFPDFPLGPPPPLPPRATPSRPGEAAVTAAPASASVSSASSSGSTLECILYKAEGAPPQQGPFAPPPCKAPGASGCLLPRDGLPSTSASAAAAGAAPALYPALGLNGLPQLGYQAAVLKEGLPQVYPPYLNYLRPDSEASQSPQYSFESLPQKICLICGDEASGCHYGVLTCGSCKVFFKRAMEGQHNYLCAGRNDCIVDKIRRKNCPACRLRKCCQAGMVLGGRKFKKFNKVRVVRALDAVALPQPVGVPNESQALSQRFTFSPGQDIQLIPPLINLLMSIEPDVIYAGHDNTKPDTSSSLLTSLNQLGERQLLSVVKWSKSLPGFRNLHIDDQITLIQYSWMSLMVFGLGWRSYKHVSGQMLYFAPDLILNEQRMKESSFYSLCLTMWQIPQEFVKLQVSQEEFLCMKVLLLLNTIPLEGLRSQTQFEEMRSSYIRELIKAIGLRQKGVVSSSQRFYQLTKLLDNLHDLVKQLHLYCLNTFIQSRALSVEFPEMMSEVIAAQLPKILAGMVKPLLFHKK
Sequence of Androgen receptor (Homo sapiens) (P10275 whole entry, looked up): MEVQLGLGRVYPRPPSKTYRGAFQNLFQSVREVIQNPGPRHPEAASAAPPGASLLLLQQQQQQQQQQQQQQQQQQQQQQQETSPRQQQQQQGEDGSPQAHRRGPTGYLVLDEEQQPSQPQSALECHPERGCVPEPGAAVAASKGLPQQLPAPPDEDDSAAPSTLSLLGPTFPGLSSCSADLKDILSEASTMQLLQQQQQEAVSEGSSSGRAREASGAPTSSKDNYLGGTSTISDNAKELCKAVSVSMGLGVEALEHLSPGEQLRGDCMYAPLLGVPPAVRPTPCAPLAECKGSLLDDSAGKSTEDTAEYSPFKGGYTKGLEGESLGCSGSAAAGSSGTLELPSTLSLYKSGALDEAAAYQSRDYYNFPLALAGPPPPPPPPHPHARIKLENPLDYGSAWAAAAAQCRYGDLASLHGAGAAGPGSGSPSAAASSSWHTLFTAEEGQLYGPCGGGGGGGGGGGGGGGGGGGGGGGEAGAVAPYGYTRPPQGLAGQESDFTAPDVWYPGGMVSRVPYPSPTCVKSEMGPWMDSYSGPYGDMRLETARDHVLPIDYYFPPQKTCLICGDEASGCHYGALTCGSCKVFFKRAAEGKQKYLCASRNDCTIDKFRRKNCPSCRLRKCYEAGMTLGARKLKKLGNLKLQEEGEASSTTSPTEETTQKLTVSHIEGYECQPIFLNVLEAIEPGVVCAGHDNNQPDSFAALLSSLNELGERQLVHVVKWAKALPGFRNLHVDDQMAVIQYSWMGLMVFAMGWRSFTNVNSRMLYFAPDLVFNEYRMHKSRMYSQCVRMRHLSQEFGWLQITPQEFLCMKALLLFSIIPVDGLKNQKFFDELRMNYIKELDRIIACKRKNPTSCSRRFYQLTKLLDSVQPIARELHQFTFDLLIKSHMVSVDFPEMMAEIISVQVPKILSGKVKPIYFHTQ

Structure (SMILES) | Potency [1] | Potency [2] | Potency [3] | Potency [4] | Potency [5] | Potency [6] | outcome [7] | Potency [8] | Potency [9] | outcome [10] | Potency [11] | Potency [12] | Potency [13] | Potency [14] | Potency [15] | Potency [16] | Potency [17] | Potency [18] | Potency [19] | Potency [20]
COC(=O)CC#N | inactive | inactive | inactive | inactive | inactive | inactive | inactive | inactive | inactive | inactive | inactive | inactive | inactive | inactive | inactive | inactive | inactive | inactive |  | 
O=C1OC(=O)c2cccc3cccc1c23 | inactive | inactive | inactive | inactive | inactive | inactive | inactive | inactive |  | inactive | inactive | inactive | inactive | inactive | inactive | inactive | inactive |  | inactive | 
CCc1ccc(C)nc1 | inactive | inactive | inactive | inactive |  | inactive | inactive |  | inactive | inactive |  |  | inactive | inactive | inactive |  |  | inactive |  | inactive
COc1ccccc1OCCNCC(O)COc1cccc2[nH]c3ccccc3c12 (stereo unspecified) | inactive | 7.5 µM (active) | 29.8 µM (active) | 9.44 µM (active) |  | inactive | inactive | 33.5 µM (active) |  |  |  |  |  | inactive | inactive |  | inactive |  | inactive | inactive
CC(C)C(=O)OCc1ccccc1 | inactive | inactive | inactive | inactive | inactive | inactive | inactive | inactive | inactive | inactive | inactive | inactive | inactive | inactive | inactive |  |  | inactive | inactive | 
CCc1c(C(=O)O)c(=O)cnn1-c1ccc(Cl)cc1 | inactive | inactive | inactive | inactive | inactive | inactive | inactive | inactive | inactive | inactive | inactive | inactive | inactive | inactive | inactive | inactive | inactive | inactive | inactive | 
Cn1cnc2ncnc(N)c21 | inactive | inactive | inactive | inactive | inactive | inactive | inactive | inactive | inactive | inactive | inactive |  |  | inactive | inactive | inactive | inactive | inactive | inactive | 
O=C(Nc1ccc(Cl)cc1)Nc1ccc(Cl)c(C(F)(F)F)c1 | inactive | 7.5 µM (active) | 11.9 µM (active) | 13.3 µM (active) | 13.3 µM (active) | inactive | inactive | 26.6 µM (active) |  |  |  |  |  |  | inactive | inactive | inactive | 7.5 µM (active) | 15.1 µM (active) | 

Source: PubChem BioAssay (Tox21)
